CYP2C9 act: human CYP2C9 activators, primary screen, biochemical, luminescence | Cytochrome P450 2C9 (Homo sapiens), P11712 | recombinant CYP2C9, luciferin-H conversion; stronger effect = higher value; factor 1 = untreated enzyme, 0 = blocked | activation factor at 5 µM | 96,000 compounds, 1.4% hits;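 active = activation factor of 2 or more for CYP2C9 at a 5 µM dose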;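 note: 0 = sulfaphenazole-blocked wells and 1 = vehicle-only wells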
Target sequence (P11712 whole entry, looked up): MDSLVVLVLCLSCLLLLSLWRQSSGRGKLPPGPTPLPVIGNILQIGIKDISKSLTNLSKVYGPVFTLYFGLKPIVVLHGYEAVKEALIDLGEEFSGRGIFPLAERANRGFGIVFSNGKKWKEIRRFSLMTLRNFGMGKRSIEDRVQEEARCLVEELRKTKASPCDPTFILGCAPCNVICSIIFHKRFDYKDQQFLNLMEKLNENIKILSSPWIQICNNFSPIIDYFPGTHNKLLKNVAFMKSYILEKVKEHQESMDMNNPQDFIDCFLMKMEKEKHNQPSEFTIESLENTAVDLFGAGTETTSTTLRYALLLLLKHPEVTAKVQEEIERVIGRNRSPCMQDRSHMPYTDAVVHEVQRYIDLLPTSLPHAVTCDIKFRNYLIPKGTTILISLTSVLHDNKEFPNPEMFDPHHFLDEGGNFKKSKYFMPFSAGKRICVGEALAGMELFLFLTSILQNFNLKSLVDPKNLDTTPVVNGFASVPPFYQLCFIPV
CYP2C19 inhib: blockers of cytochrome P450 2C19 activity – biochemical, luminescence, ADME assay, primary screen. P33261. CYP2C19 Supersomes, luciferin-H EGE luminescence, 30 min. inhibition, % at 5 µM. 96,000 compounds, 21% hits. AID 778, 2007;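 active = CYP2C19 inhibition above a set limit at 5 µM in the primary screen, cut at about 50% in these data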;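 note: plate controls were negative control wells for no effect and 2.5 mM tranylcypromine positive control for full effect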
CYP2C9 inh: blockers of cytochrome P450 2C9 activity – biochemical, luminescence, ADME assay, primary screen; P11712; inhibition, % at 5 µM; AID 777, 2007; CYP2C9 Supersomes, luciferin-H conversion; 96,000 compounds, 20% hits;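 active = blocking of liver enzyme CYP2C9 beyond about 50% at 5 µM, limit read from the data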
CYP2C19 act: human CYP2C19 activators, primary screen, biochemical, luminescence. Cytochrome P450 2C19 (Homo sapiens), P33261. activation factor at 5 µM. 96,000 tested, under 10 active. recombinant CYP2C19, luciferin-H EGE luminescence; stronger effect = higher value; 0 = fully inhibited enzyme, 1 = untreated enzyme. AID 1025, 2008;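 active = activation factor of at least 2 at 5 µM in the primary screen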;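 note: 0 = wells with 2.5 mM tranylcypromine and 1 = vehicle-only wells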
EphB4 ephrin blk: EphB4-ephrin-B2 interaction antagonists, primary screen, biochemical, TNYL-RAW peptide probe, fluorescence polarization; EphB4 LBD / TNYL-RAW-Alexa532 peptide; inhibition, % at 7 µM; 97,000 compounds, 0.15% hits; AID 720, 2007; Ephrin type-B receptor 4 (Homo sapiens), P54760;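 active = inhibition above the screen-wide mean inhibition plus 3 SD, cut at about 15% in these data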;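 note: 0% = DMSO wells and 100% = excess unlabeled TNYL-RAW peptide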
* = called active by the depositor; x = no result given. A selection: hits, their analogues and other compounds. The true share with any hit is near 27%.

SMILES	CYP2C9 act	CYP2C19 inhib	CYP2C9 inh	CYP2C19 act	EphB4 ephrin blk
O=C1Nc2ccccc2N=C(c2ccccc2)C1N1CCOCC1 (stereo unspecified)	0.4	54.3*	58.9*	0.5	-2.8
CCCCC(=O)Nc1ccc(C(=O)NCc2ccncc2)cc1	0.3	62.7*	69.7*	0.4	7.1
Cc1ccc(Nc2nc(N)nc(CN3CCN(Cc4ccc5c(c4)OCO5)CC3)n2)cc1Cl	0.3	59.8*	74.3*	0.4	-1.5
O=C(N/N=C\c1ccc(COc2ccc([N+](=O)[O-])cc2)o1)c1ccc(Cl)cc1	0.5	-15.1	49.3	1.2	-3.0
Cc1ccc(C(=O)NCC(=O)OCC(=O)c2c(N)n(C)c(=O)n(C)c2=O)s1	0.4	7.3	58.4*	0.9	-10.7
CC1=C(C(=O)OC2CCCCC2)C(c2ccc(C)o2)C2=C(CC(C)(C)CC2=O)N1 (stereo unspecified)	0.6	11.8	38.6	0.9	-0.3
CC1(C)Cc2c(sc3c2c2ncnn2c2nnc(SCC(=O)NCc4ccco4)n32)CO1	0.7	5.3	28.9	0.9	2.9
CC1(C)CC(=O)c2sc(NS(C)(=O)=O)nc2C1	1.2	-17.6	-15.1	1.2	-2.8
Cc1ccc(-n2ncc3c(=O)n(CC(=O)NC4CCCC4)cnc32)cc1C	1	-2.6	-3.4	1	1.0
COC(=O)c1cccc(-n2nnnc2SCC(=O)Nc2nc3c(s2)CCCC3)c1	0.7	53.2*	29.0	0.5	6.4
Cc1ccc(-c2cc(C(=O)N/N=C/c3c(C)nn(C)c3C)c3ccccc3n2)c(C)c1	0	93.7*	95.7*	0.1	1.2
O=[N+]([O-])c1ccc(N2CCCC2)cc1NC(c1ccccc1)c1ccccc1	0.7	9.3	29.6	0.9	-3.7
Cc1ccc(CCNS(=O)(=O)c2cnc[nH]2)cc1	0	73.3*	98.0*	0.3	x
COc1cc(S(=O)(=O)N2CCN(C)CC2)c(OC)cc1Cl	1.1	43.8	-13.0	0.6	1.9
Cc1nc(-c2cccc(S(=O)(=O)N3CCOCC3)c2)cs1	0.3	75.5*	66.5*	0.2	-13.5
COc1ccc(Cl)cc1NC(=O)CN1CCC(n2nnc3cc(C)ccc32)CC1	1.3	93.7*	-28.7	0.1	-7.7
COc1ccc(NC(=O)CN2CCC3(O)CCCCC3C2c2ccccc2OC)cc1 (stereo unspecified)	0.1	73.7*	90.8*	0.3	11.6
COc1ccc(CCC(=O)Nc2ccc(N3CCOCC3)cc2)cc1	0.8	7.0	20.9	0.9	-1.7
CCCCNC(=O)c1ccccc1NS(=O)(=O)c1ccc2c(c1)OCCO2	1.1	29.1	-14.3	0.7	-5.7
C#CCOC(=O)c1csc2nnsc12	x	x	x	x	2.3
O=C(OCc1cccc2ccccc12)c1ccc2c(=O)[nH]c(CN3CCOCC3)nc2c1	0.7	18.6	31.3	0.8	-3.9
COc1cccc(-c2nc3n(n2)C(c2cccs2)C(C(=O)Nc2cccnc2)=C(C)N3)c1 (stereo unspecified)	0	77.0*	98.7*	0.2	x
COc1cc(-c2c(C#N)c(N)nc3c2CCCC3)cc(OC)c1OC	x	x	x	x	-0.7
O=C(NC1CC1)C1CCCN1S(=O)(=O)c1ccc2ccccc2c1 (stereo unspecified)	1.8	43.2	-80.1	0.6	-5.9
CCOC(=O)Cc1csc(NC(=O)COc2ccc(OC)cc2)n1	0.8	2.9	16.4	1	-0.1
SMILES	CYP2C9 act	CYP2C19 inhib	CYP2C9 inh	CYP2C19 act	EphB4 ephrin blk
C/C(=N\NC(=O)c1cc2ccccc2cc1O)c1ccc2c(c1)OCO2	0.7	10.4	27.0	0.9	1.0
CCOC(=O)C(NC(C)=O)(Nc1ccc(S(=O)(=O)Nc2onc(C)c2C)cc1)C(F)(F)F (stereo unspecified)	1.1	4.4	-13.3	1	1.5
O=C(NCC(c1cccnc1)N1CCN(c2ccccc2F)CC1)c1cccc(Cl)c1 (stereo unspecified)	0.1	91.0*	94.7*	0.1	3.9
O=C(NCCCn1ccnc1)c1ccc(Cl)c(S(=O)(=O)N2CCOCC2)c1	0	36.4	96.8*	0.6	-7.3
Cc1cc2c(c(=O)n1Cc1ccccn1)C(C(C)C)C(C#N)=C(N)O2 (stereo unspecified)	0.9	4.4	11.9	1	-8.0
CCOc1ccccc1NC(=O)N1CCCC1C(=O)Nc1ccc(-n2cnnn2)c(C)c1 (stereo unspecified)	0.2	69.9*	78.8*	0.3	x
CCCSc1nnc(-c2ccccc2NC(=O)CC)c(=O)[nH]1	0.7	-0.1	28.9	1	-3.6
CCOC(=O)CSc1nc2sc3c(c2c(=O)n1CC)CC(C)(C)OC3	0.6	11.5	37.1	0.9	-1.5
COc1ccc(S(=O)(=O)N2CCC(O)(c3ccc(Cl)cc3)CC2)cc1	2.3*	67.9*	-134.3	0.3	4.4
COc1ccc([N+](=O)[O-])cc1NC(=O)CSc1ccccc1	1.2	92.9*	-20.3	0.1	4.7
Cc1ccc(Cn2ncc3c(N4CCOCC4)ncnc32)cc1	1.1	13.5	-10.8	0.9	-2.2
CCN(CC)CCCN1C(=O)C(=O)/C(=C(/O)c2ccc3c(c2)OCCO3)C1c1ccc(C)o1 (stereo unspecified)	1	4.5	-0.7	1	x
COc1ccc(CNC2CCCCC2C)c(OC)c1 (stereo unspecified)	0.9	62.4*	6.9	0.4	x
COc1cc(/C=N/n2c(C)nnc2C)cc(OC)c1OC	1	12.6	-4.0	0.9	3.9
COc1cc(C2C(C#N)=C(N)Oc3cc(C)oc(=O)c32)cc2c1OCO2 (stereo unspecified)	0.5	19.9	53.7*	0.8	-7.5
CC1=C(C(=O)Nc2ccccc2C)C(c2ccc(C)o2)C2=C(CCCC2=O)N1 (stereo unspecified)	0.4	69.4*	57.0*	0.3	x
O=C(COc1ccccc1)Nc1cccc(-c2nc3cc4ccccc4cc3[nH]2)c1	0.2	44.0	80.0*	0.6	4.0
C=CCN1C(=O)CSC1=Nc1ccc(O)cc1	1.3	-9.4	-32.3	1.1	-5.7
COc1ccccc1-c1cc(C(=O)N/N=C/c2sccc2C)c2ccccc2n1	0.3	39.0	74.6*	0.6	0.9
CCSc1nc(N)nc(-c2cccs2)c1C#N	0.3	37.1	71.8*	0.6	-1.0
C=CCn1c(Cc2csc(N)n2)nnc1SCC(=O)Nc1ccccc1C(F)(F)F	0.5	53.2*	45.7	0.5	-4.7
c1ccc(-c2ccc(-c3nc(-c4ccncc4)no3)cc2)cc1	0.3	80.0*	72.0*	0.2	x
Cc1ccc(C(C)C)c(OCCCN2CC(C)OC(C)C2)c1 (stereo unspecified)	1.2	75.8*	-17.0	0.2	-1.8
Cc1cccc(C2NC(=O)c3c(sc(C)c3C)N2)c1O (stereo unspecified)	1.6	-5.1	-58.9	1.1	10.0
COc1ccc(CSc2nnc(N)s2)cc1F	0.8	68.7*	18.7	0.3	-0.3
CCN(CCCNC(=O)C1CCN(S(=O)(=O)N2CCC3(CC2)OCCO3)CC1)c1ccccc1	0.6	52.8*	37.6	0.5	-0.3
CCOC(=O)C1=C(C)n2c(s/c(=C/c3cccc([N+](=O)[O-])c3)c2=O)=NC1c1ccc(O)c(OC)c1 (stereo unspecified)	0.3	55.4*	67.2*	0.4	4.8
Cc1c(N=Cc2ccc(Cl)o2)c(=O)n(-c2ccccc2)n1C	0.9	7.2	5.9	0.9	2.4

Compound activity (PubChem)
